Results: PubChem BioAssay (NCI)
Several values for one entry are separate records, joined by “and”; a condition that tells them apart may be missing. Equal entries are not always repeated. About 83,000 compounds went through this panel and 20% of them were active in at least one assay; those are over-represented in the sample as a whole.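 Results are percent growth after 48 hours of single-concentration exposure. 100 means growth as in untreated cells, lower positive values show inhibition; negative values down to -100 show cell death.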 Values without a mark were called inactive. Activity calls are given as the source filed them. The calls were made as follows: active = growth percent below 10; inactive = the rest.

Tested on: MDA-MB-468 breast
Assay: NCI-60 one-dose screen, 48 h (100 = growth as untreated, 0 = no growth, -100 = all killed)
Details: 10 µM unless noted

Which growth does the source give for `c1ccc(-c2nc(N3CCNCC3)c3nc(-c4ccccc4)oc3n2)cc1` here?
The growth was -37.2% (active).

Which growth does the source give for `Cc1c2oc3c(C)ccc(C(=O)OC(C)C4NC(=O)C(C(C)C)N(C)C(=O)CN(C)C(=O)C5CCCN5C(=O)C(C(C)C)NC4=O)c3nc-2c(C(=O)OC(C)C2NC(=O)C(C(C)C)N(C)C(=O)CN(C)C(=O)C3CCCN3C(=O)C(C(C)C)NC2=O)c(N)c1=O` (stereo not drawn) here?
The growth was -68.7% (active).

`COc1cc(-c2nc(SC(C)C)n(C(C)C)c(=O)c2C#N)ccc1OCc1ccccc1` was tested. Which growth did it give?
The growth was 66.8%.

`CCOc1ccc2cc(-c3nn(CC4CCNCC4)c4ncnc(N)c34)ccc2c1` was tested. Which growth did it give?
Its growth is 93.3% and 40.5%.

How did the growth turn out when `CO/N=C(/C)c1ccc(NC(=O)CSc2nnc(-c3ccncc3)n2-c2ccccc2)cc1` was run?
Its growth is 50.8%.

Which growth does the source give for `COCCNC(=O)c1ccc(-c2nc3ccc4[nH]ncc4c3c3c2CCCC3)cc1` here?
The growth was 4.81% (active).

`COc1ccc2c(c1)CCCC21C(=O)Nc2c(Cl)cccc21` (stereo not drawn) was tested. Which growth did it give?
Its growth is 109%.

How did the growth turn out when `CN(C)CCCN(Cc1ccccc1O)C(=S)Nc1ccc(Cl)cc1` was run?
Its growth is 89.6%.

`COc1cc(CNS(=O)(=O)c2ccc(C)cc2)ccc1OCc1cn(-c2ccccc2)nn1` was tested. Which growth did it give?
The growth was 70.7%.

With `CC1(c2ccccc2Cl)NC(=O)NC1=O` (stereo not drawn) as the compound, how does the growth read?
Its growth is 96.7%.

With `COc1cc2c(cc1I)-c1c(cc(OC)c(OC)c1OC)CC[C@@H]2NC(C)=O` as the compound, how does the growth read?
The growth was -6.02% (active).

Which growth does the source give for `c1c(-c2cc(C3CC3)[nH]n2)n[nH]c1C1CC1` here?
The growth was 95.4%.

Which growth does the source give for `O=C(NC1CC1)c1cc2n(n1)CC(c1ccccc1)N2` (stereo not drawn) here?
Its growth is 98.5%.
